Measured values published in PubChem BioAssay (NCATS).
Inconclusive results are not listed. Calls of active or inactive are those of the source. Calls come from the whole dose curve; as a rule, active = well fitted curve in the direction sought with a large enough effect; inconclusive = small, poorly fitted or top-dose-only effect, or another doubt; inactive = no such curve, though single readings can be large; an effect the other way counts as inactive or inconclusive.

Experiments:
CRL-7250 = normal cell line; assay: Cytotoxic Profiling of Annotated Libraries Using Quantitative High-Throughput Screening (AID 1296008); settings: Five cell lines viability, CellTiter-Glo ATP luminescence, 48-72 h; max response: hits give low values; note: nearly all actives have a fitted effect of over 60% in size; for max response: % is set by controls: 0 for no effect and ±100 for the full control effect
Outline: (§1)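 Compounds were pin-transferred onto cells and incubated 48 or 72 hr at 37 degree Celsius, 95% humidity. CellTiter-Glo was added, plates sat 10 min at room temperature, then ATP-coupled luminescence was imaged as the viability read-out.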

HEK293 = assay: as above; settings: Five cell lines viability, CellTiter-Glo ATP luminescence, 48-72 h; max response: hits give low values
Outline: as §1

HaCat [1] = assay: as above; settings: Five cell lines viability, CellTiter-Glo ATP luminescence, 48-72 h; max response: hits give low values
Outline: as §1

KB-3-1 = assay: as above; settings: Five cell lines viability, CellTiter-Glo ATP luminescence, 48-72 h; max response: hits give low values
Outline: as §1

NIH3T3 = assay: as above; settings: Five cell lines viability, CellTiter-Glo ATP luminescence, 48-72 h; max response: hits give low values
Outline: as §1

HACAT [2] = assay: qHTS assay to identify novel small-molecules to repurpose for Merkel cell carcinoma treatment (AID 1296009); settings: MCC and control cell lines, CellTiter-Glo viability, 72 h; at 44.8 µM (top of the series) unless noted; note: nearly all actives have a fitted effect of over 60% in size
Outline: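 Luminescence from CellTiter-Glo, read 10 min after addition at room temperature, reported viability following a 72 hr, 37 degree celsius treatment with NPC or MIPE compounds in titration; values normalized to plate controls.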

C33A = assay: Primary qHTS to identify gynecologic anti-cancer compounds using libraries of approved drugs and bioactive compounds (AID 1345084); settings: Gynecologic cancer cell panel viability, ATPlite luminescence, 48 h; series mostly up to 57.5 µM; note: % is set by controls: 0 for no effect and ±100 for the full control effect; nearly all actives have a fitted effect of over 55% in size
Outline: (§2)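 In this quantitative HTS, cell killing is estimated from loss of ATP-dependent luciferase light. Cells see five compound concentrations over a 48 h exposure.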

CAOV3 = assay: as above; settings: Gynecologic cancer cell panel viability, ATPlite luminescence, 48 h; series mostly up to 57.5 µM
Outline: as §2

CASKI = assay: as above; settings: Gynecologic cancer cell panel viability, ATPlite luminescence, 48 h; series mostly up to 57.5 µM
Outline: as §2

Es-2 = assay: as above; settings: Gynecologic cancer cell panel viability, ATPlite luminescence, 48 h; series mostly up to 57.5 µM
Outline: as §2

HeLa = assay: as above; settings: Gynecologic cancer cell panel viability, ATPlite luminescence, 48 h; series mostly up to 57.5 µM
Outline: as §2

Hek293T = assay: as above; settings: Gynecologic cancer cell panel viability, ATPlite luminescence, 48 h, control line for the selectivity index; series mostly up to 57.5 µM
Outline: as §2

JEG-3 = assay: as above; settings: Gynecologic cancer cell panel viability, ATPlite luminescence, 48 h; series mostly up to 57.5 µM
Outline: as §2

OV90 = assay: as above; settings: Gynecologic cancer cell panel viability, ATPlite luminescence, 48 h; series mostly up to 57.5 µM
Outline: as §2

COc1ccc(/C=C/C(=O)N2CCCC2)cc1
inactive: max response (CRL-7250) 1.09% | max response (HEK293) 2.31% | outcome (HaCat [1]) | max response (KB-3-1) 2.27% | max response (NIH3T3) -2.69% | outcome (HACAT [2]) | Potency (C33A) | Potency (CAOV3) | outcome (CASKI) | Potency (Es-2) | Potency (HeLa) | Potency (Hek293T) | Potency (JEG-3) | Potency (OV90)

CC1(C)C(=O)N2c3ccccc3C(O)(CC(C(=O)O)n3cnc4ccccc4c3=O)C2N1O (configuration not stated)
inactive: max response (CRL-7250) 0.472% | max response (HEK293) -0.978% | outcome (HaCat [1]) | max response (KB-3-1) 4.14% | max response (NIH3T3) 1.17% | outcome (HACAT [2]) inactive [at 17.4 µM] | Potency (C33A) | Potency (CAOV3) | outcome (CASKI) | Potency (Es-2) | Potency (HeLa) | Potency (Hek293T) | Potency (JEG-3) | Potency (OV90)

Cc1sc(C)c(C(=O)NC2(c3ccc(C(=O)O)cc3)CC2)c1Cc1ccc(C(F)(F)F)cc1
inactive: max response (CRL-7250) -2.74% | max response (HEK293) -5.46% | outcome (HaCat [1]) | max response (KB-3-1) 8.32% | outcome (NIH3T3) | outcome (HACAT [2]) | Potency (C33A) | Potency (CAOV3) | outcome (CASKI) | Potency (Es-2) | Potency (HeLa) | Potency (Hek293T) | Potency (JEG-3) | Potency (OV90)

COc1cc2c(c(O)c1OC/C=C(\C)CC/C=C(/C)CCC=C(C)C)CN(C(CCC(=O)O)C(=O)O)C2=O (configuration not stated)
inactive: outcome (CRL-7250) | max response (HEK293) 2.31% | outcome (HaCat [1]) | max response (KB-3-1) 3.38% | max response (NIH3T3) -3.47% | outcome (HACAT [2]) inactive [at 17.4 µM] | Potency (C33A) | Potency (CAOV3) | outcome (CASKI) | Potency (Es-2) | Potency (HeLa) | Potency (Hek293T) | Potency (JEG-3) | Potency (OV90)

C/C=C/C=C/C=C/C(=O)N(C)C(C(=O)NC(C)C(=O)N1CCCC1C(N)=O)C(C)C (configuration not stated)
inactive: max response (CRL-7250) -4.46% | max response (HEK293) 2.9% | outcome (HaCat [1]) | outcome (KB-3-1) | max response (NIH3T3) 0.323% | outcome (HACAT [2]) inactive [at 17.4 µM] | Potency (C33A) | Potency (CAOV3) | outcome (CASKI) | Potency (Es-2) | Potency (HeLa) | Potency (Hek293T) | Potency (JEG-3) | Potency (OV90)

CC(C)CC(=O)NCCn1cc(C(=O)O)c(=O)cc1C(O)c1ccccc1 (configuration not stated)
inactive: outcome (CRL-7250) | max response (HEK293) -11.3% | outcome (HaCat [1]) | outcome (KB-3-1) | max response (NIH3T3) 3.17% | outcome (HACAT [2]) | Potency (C33A) | Potency (CAOV3) | outcome (CASKI) | Potency (Es-2) | Potency (HeLa) | Potency (Hek293T) | Potency (JEG-3) | Potency (OV90)

O=C(O)CCc1ccc(NCc2cccc3c2CCCN3CCOc2ccccc2)cc1F
inactive: max response (CRL-7250) 0.539% | max response (HEK293) 0.703% | outcome (HaCat [1]) | max response (KB-3-1) 2.13% | outcome (NIH3T3) | outcome (HACAT [2]) | Potency (C33A) | Potency (CAOV3) | outcome (CASKI) | Potency (Es-2) | Potency (HeLa) | Potency (Hek293T) | Potency (JEG-3) | Potency (OV90)

O=C(/C=C/c1ccc(O)cc1)OC[C@H]1O[C@@H](O/C(=C\c2ccccc2)C(=O)O)[C@H](O)[C@@H](O)[C@@H]1O
inactive: outcome (CRL-7250) | max response (HEK293) -7.06% | outcome (HaCat [1]) | outcome (KB-3-1) | max response (NIH3T3) 4.52% | outcome (HACAT [2]) inactive [at 17.4 µM] | Potency (C33A) | Potency (CAOV3) | outcome (CASKI) | Potency (Es-2) | Potency (HeLa) | Potency (Hek293T) | Potency (JEG-3) | Potency (OV90)

COc1cc(O)cc2c1C(=O)OC(C)CCCCCCC2 (configuration not stated)
inactive: max response (CRL-7250) 0.54% | max response (HEK293) -6.62% | outcome (HaCat [1]) | outcome (KB-3-1) | max response (NIH3T3) -11.2% | outcome (HACAT [2]) | Potency (C33A) | Potency (CAOV3) | outcome (CASKI) | Potency (Es-2) | Potency (HeLa) | Potency (Hek293T) | Potency (JEG-3) | Potency (OV90)

COC1OC(O)C2(CCC3(O2)C(C)CC2OC(=O)C4(C)CCCC3(C)C24)C1O (configuration not stated)
inactive: outcome (CRL-7250) | max response (HEK293) -1.02% | outcome (HaCat [1]) | max response (KB-3-1) -1.51% | max response (NIH3T3) 1.38% | outcome (HACAT [2]) | Potency (C33A) | Potency (CAOV3) | outcome (CASKI) | Potency (Es-2) | Potency (HeLa) | Potency (Hek293T) | Potency (JEG-3) | Potency (OV90)

C[C@H]1CC(=O)C2=C(C1)C(O)C(O)[C@@]1(O)[C@H]2C(=O)c2cccc(O)c2[C@@H]1O (some centres not stated)
inactive: max response (CRL-7250) -10.1% | max response (HEK293) 3.36% | outcome (HaCat [1]) | outcome (KB-3-1) | max response (NIH3T3) 3.59% | outcome (HACAT [2]) | Potency (C33A) | Potency (CAOV3) | outcome (CASKI) | Potency (Es-2) | Potency (HeLa) | Potency (Hek293T) | Potency (JEG-3) | Potency (OV90)

O=C(OC1C=C(CO)C2C(OC3OC(CO)C(O)C(O)C3O)OC=CC12O)c1ccc(O)cc1 (configuration not stated)
inactive: max response (CRL-7250) 4.89% | max response (HEK293) -1.34% | outcome (HaCat [1]) | max response (KB-3-1) 1.12% | max response (NIH3T3) -4.5% | outcome (HACAT [2]) inactive [at 17.4 µM] | Potency (C33A) | Potency (CAOV3) | outcome (CASKI) | Potency (Es-2) | Potency (HeLa) | Potency (Hek293T) | Potency (JEG-3) | Potency (OV90)

CC1(C)CC[C@]2(C(=O)O[C@@H]3O[C@H](CO)[C@@H](O)[C@H](O)[C@H]3O)CC[C@]3(C)C(=CCC4[C@@]5(C)CC[C@H](O[C@@H]6O[C@H](C(=O)O)[C@@H](O[C@@H]7O[C@H](CO)[C@@H](O)[C@H](O)[C@H]7O)[C@H](O)[C@H]6O)C(C)(C)C5CC[C@]43C)C2C1 (some centres not stated)
inactive: max response (CRL-7250) -9.08% | max response (HEK293) 3.3% | outcome (HaCat [1]) | outcome (KB-3-1) | max response (NIH3T3) 3.38% | outcome (HACAT [2]) inactive [at 9.27 µM] | activity change, negative = cytotoxicity (C33A) -1.25% [at 11.6 µM] | activity change, negative = cytotoxicity (CAOV3) 6.34% [at 11.6 µM] | activity change, negative = cytotoxicity (CASKI) 0.127% [at 11.6 µM] | activity change, negative = cytotoxicity (Es-2) -4.47% [at 11.6 µM] | activity change, negative = cytotoxicity (HeLa) 6.83% [at 11.6 µM] | activity change, negative = cytotoxicity (Hek293T) 3.96% [at 11.6 µM] | activity change, negative = cytotoxicity (JEG-3) -0.8% [at 11.6 µM] | activity change, negative = cytotoxicity (OV90) 3.65% [at 11.6 µM]
